PubChem BioAssay (Tox21)
Where “and” joins values, the source holds several entries; their conditions need not be identical. Identical values can stand only once. Results filed as inconclusive are left out. More than one record can exist for a structure, and the calls need not agree. Calls of active or inactive are those of the source. Unless noted, calls follow the shape of the dose curve; as a rule, active = well fitted curve in the direction sought with a large enough effect in the repeat runs; inconclusive = weak or mixed curves; inactive = no such curve, though single readings can be large; an effect the other way counts as inactive or inconclusive.

Columns and labels:
[1] = qHTS assay to identify aromatase inhibitors - cell viability counter screen (AID 743084);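 also: cells stimulated with testosterone during compound exposure; nearly all actives have a fitted effect of over 55% in size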
[2] = target: Aryl hydrocarbon receptor (Homo sapiens) (UniProt P35869); test: qHTS assay to identify small molecule that activate the aryl hydrocarbon receptor (AhR) signaling pathway (AID 743085); also: nearly all actives have a fitted effect of over 15% in size; also: potency is read from the fitted curve at half-maximal effect;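 as to activation: HG2L7.5c1 human HepG2 liver cells with stably integrated DRE-driven firefly reporter; series mostly up to about 70 µM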
Chain of Aryl hydrocarbon receptor (Homo sapiens) (P35869 whole entry, looked up): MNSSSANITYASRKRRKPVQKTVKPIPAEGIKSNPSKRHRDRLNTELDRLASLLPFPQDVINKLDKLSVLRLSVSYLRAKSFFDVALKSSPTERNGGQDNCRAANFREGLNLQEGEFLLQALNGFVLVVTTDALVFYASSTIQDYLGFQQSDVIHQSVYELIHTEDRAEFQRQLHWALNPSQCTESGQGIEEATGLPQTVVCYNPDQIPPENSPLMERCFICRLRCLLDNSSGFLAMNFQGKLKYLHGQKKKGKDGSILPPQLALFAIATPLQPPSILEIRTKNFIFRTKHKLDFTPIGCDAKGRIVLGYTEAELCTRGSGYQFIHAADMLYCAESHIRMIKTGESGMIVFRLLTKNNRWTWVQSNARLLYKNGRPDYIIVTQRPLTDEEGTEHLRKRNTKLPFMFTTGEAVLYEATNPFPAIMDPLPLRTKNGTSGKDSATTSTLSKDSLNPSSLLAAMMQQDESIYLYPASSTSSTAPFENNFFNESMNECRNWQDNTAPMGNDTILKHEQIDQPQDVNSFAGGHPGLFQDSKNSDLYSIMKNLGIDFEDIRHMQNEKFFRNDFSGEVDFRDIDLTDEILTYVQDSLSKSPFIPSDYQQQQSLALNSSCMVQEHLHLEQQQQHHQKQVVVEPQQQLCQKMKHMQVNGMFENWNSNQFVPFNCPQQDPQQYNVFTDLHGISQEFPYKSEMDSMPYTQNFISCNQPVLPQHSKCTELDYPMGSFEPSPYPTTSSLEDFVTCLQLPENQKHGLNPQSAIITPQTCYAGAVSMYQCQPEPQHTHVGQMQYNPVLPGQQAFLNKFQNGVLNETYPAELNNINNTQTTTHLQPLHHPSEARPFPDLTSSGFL
Method in brief: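 Stably transfected human liver carcinoma cells (HG2L7.5c1; 20 DRE-firefly luciferase) were incubated 5 h, dosed, and kept 24 h at 37C. Agonism was scored from increased luciferase luminescence.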

[3] = qHTS assay to identify small molecule that activate the aryl hydrocarbon receptor (AhR) signaling pathway - cell viability counter screen (AID 743086);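 also: HepG2 liver cells carrying the AhR DRE luciferase reporter; series mostly up to about 70 µM; nearly all actives have a fitted effect of over 45% in size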
Method in brief: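 Cytotoxicity counter screen: CellTiter-Fluor signal (30 min, 37 C) in 4000 HepG2 cells/well carrying the DRE-luciferase reporter, following 24 h compound exposure at 37 C.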

[4] = target: Peroxisome proliferator-activated receptor gamma (Homo sapiens) (UniProt P37231); test: qHTS assay to identify small molecule agonists of the peroxisome proliferator-activated receptor gamma (PPARg) signaling pathway (AID 743094; active = well fitted activation curve with a large enough effect in the signal ratio in the repeat runs, not every such curve was filed as active; the % refers to the signal ratio)
Chain of Peroxisome proliferator-activated receptor gamma (Homo sapiens) (P37231 whole entry, looked up): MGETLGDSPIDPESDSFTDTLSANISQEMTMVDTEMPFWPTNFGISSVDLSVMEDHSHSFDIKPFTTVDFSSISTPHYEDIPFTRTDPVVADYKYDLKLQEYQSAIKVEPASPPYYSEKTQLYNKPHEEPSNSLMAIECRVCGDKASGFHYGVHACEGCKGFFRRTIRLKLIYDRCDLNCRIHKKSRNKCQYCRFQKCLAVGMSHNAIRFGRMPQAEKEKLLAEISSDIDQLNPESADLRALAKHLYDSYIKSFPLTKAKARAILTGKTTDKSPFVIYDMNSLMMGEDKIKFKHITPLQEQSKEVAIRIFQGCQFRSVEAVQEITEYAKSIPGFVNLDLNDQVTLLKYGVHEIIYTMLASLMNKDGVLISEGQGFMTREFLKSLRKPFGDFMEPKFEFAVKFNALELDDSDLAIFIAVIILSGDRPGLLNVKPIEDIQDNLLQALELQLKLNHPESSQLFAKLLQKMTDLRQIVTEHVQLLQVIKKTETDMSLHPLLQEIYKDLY
Method in brief: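 Cell-based bla reporter, HEK293H background, PPARg-driven UAS. Pre-incubation 5 h, 37C, 5% CO2. Compound 17 h, 37C. Substrate 1 h RT; fluorescence.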

[5] = target: Peroxisome proliferator-activated receptor gamma (Homo sapiens) (UniProt P37231); test: qHTS assay to identify small molecule antagonists of the peroxisome proliferator-activated receptor gamma (PPARg) signaling pathway (AID 743191; calls by dose curve; also: nearly all actives have a fitted effect of over 30% in size; also: potency is read from the fitted curve at half-maximal effect)
Method in brief: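 Beta-lactamase reporter under UAS control in HEK293H PPARg-bla cells; compound treatment 17 h at 37C. Read-out: fluorescence intensity after 1 h room-temperature incubation with LiveBLAzer B/G FRET substrate.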

[6] = qHTS assay to identify small molecule antagonists of the peroxisome proliferator-activated receptor gamma (PPARg) signaling pathway - cell viability counter screen (AID 743194); conditions: Potency: co-treated with 50 nM rosiglitazone unless noted; also: nearly all actives have a fitted effect of over 55% in size
Method in brief: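 Viability was measured as CellTiter-Glo luminescence in GeneBLAzer PPARg UAS-bla HEK293H cells. These cells had been exposed 17 h at 37 C to compounds together with rosiglitazone at 50 nM final, with the beta-lactamase readout taken in the same wells.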

[7] = qHTS assay for small molecule agonists of the antioxidant response element (ARE) signaling pathway (AID 743202; active = well fitted activation curve with a large enough effect in the signal ratio in the repeat runs, not every such curve was filed as active; the % refers to the signal ratio; also: potency is read from the fitted curve at half-maximal effect)
Method in brief: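 Beta-lactamase reporter activity, read as fluorescence intensity, reflects ARE/Nrf2 pathway induction in HepG2 cells after 16 h compound exposure at 37 C; substrate loading was 2 h at room temperature.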

[8] = qHTS assay for small molecule agonists of the antioxidant response element (ARE) signaling pathway - cell viability counter screen (AID 743203; calls by dose curve; also: nearly all actives have a fitted effect of over 55% in size)
Method in brief: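 Measured in the same wells as the beta-lactamase ARE reporter, this read-out is CellTiter-Glo luminescence from HepG2 ARE-bla cells given compounds for 16 hrs.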

[9] = qHTS assay for small molecule activators of the heat shock response signaling pathway - cell viability counter screen (AID 743209); also: nearly all actives have a fitted effect of over 50% in size
Method in brief: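 Same-well multiplex: after 2.5 h room-temperature incubation with LiveBLAzer B/G substrate and fluorescence reading, CellTiter-Glo reagent was added to HSE-bla HeLa cells that had received compound for 5 h at 37 C; luminescence read after 30 min.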

[10] = qHTS assay for small molecule activators of the heat shock response signaling pathway (AID 743210; active = well fitted activation curve with a large enough effect in the signal ratio in the repeat runs, with a control signal flat, not every such curve was filed as active; the % refers to the signal ratio;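 also: HeLa cells with beta-lactamase reporter driven by heat shock elements; series mostly up to about 63 µM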)
Method in brief: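 Fluorescence from a cleaved B/G FRET substrate (2.5 h, room temp) reports HSE-driven beta-lactamase in HeLa cells treated 5 h at 37 C with DMSO-dissolved compounds.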

[11] = qHTS assay to identify small molecule agonists of the peroxisome proliferator-activated receptor delta (PPARd) signaling pathway - cell viability counter screen (AID 743211); also: nearly all actives have a fitted effect of over 55% in size
Method in brief: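 In the same wells used for beta-lactamase reporter measurement, cytotoxicity is scored by CellTiter-Glo. HEK293H PPARd-bla cells receive compound for 17 h at 37C following a 5 h settling period.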

[12] = target: Peroxisome proliferator-activated receptor delta (Homo sapiens) (UniProt Q03181); test: qHTS assay to identify small molecule agonists of the peroxisome proliferator-activated receptor delta (PPARd) signaling pathway (AID 743212; calls by dose curve;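 also: HEK293H cells with PPARd UAS beta-lactamase reporter GeneBLAzer system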)
Chain of Peroxisome proliferator-activated receptor delta (Homo sapiens) (Q03181 whole entry, looked up): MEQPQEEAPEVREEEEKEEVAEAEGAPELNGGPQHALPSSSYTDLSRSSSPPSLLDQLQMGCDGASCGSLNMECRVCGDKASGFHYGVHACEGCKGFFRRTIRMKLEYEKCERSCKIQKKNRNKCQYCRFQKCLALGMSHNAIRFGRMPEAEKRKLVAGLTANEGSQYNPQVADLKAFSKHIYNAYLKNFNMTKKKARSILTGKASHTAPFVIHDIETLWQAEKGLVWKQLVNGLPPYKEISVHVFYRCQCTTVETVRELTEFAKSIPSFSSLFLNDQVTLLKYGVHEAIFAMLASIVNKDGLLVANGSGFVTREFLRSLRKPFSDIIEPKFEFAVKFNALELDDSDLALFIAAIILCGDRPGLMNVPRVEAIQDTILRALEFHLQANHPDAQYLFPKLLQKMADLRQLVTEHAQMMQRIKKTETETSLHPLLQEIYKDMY
Method in brief: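 Steps: seed PPARd-bla HEK293H cells; incubate 5 h, 37 C, 5% CO2; add compounds in DMSO; incubate, 37 C; add LiveBLAzer B/G FRET substrate; hold 2 h at room temperature; measure fluorescence.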

[13] = qHTS assay to identify small molecule antagonists of the peroxisome proliferator-activated receptor delta (PPARd) signaling pathway - cell viability counter screen (AID 743213); also: nearly all actives have a fitted effect of over 50% in size
Method in brief: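 PPARd-bla HEK293H cells were treated with compounds plus agonist L165041 (300 nM final) for 17 h at 37 C. Viability was then read in the same wells by CellTiter-Glo luminescence after 30 min at room temperature.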

[14] = target: Peroxisome proliferator-activated receptor delta (Homo sapiens) (UniProt Q03181); test: qHTS assay to identify small molecule antagonists of the peroxisome proliferator-activated receptor delta (PPARd) signaling pathway (AID 743215; active = well fitted inhibition curve with a large enough effect in the signal ratio in the repeat runs, not every such curve was filed as active; the % refers to the signal ratio;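 also: cells stimulated with agonist L165041 at 300 nM final during compound exposure; series mostly up to about 62 µM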)
Method in brief: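 Fluorescence from cleaved LiveBLAzer B/G FRET substrate (2 h, room temperature) reports PPARd-driven beta-lactamase in HEK293H UAS-bla cells. Cells had been treated 17 h at 37 C with compound plus 300 nM final L165041.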

[15] = qHTS assay to identify small molecule agonists of the farnesoid-X-receptor (FXR) signaling pathway - cell viability counter screen (AID 743218); also: nearly all actives have a fitted effect of over 45% in size
Method in brief: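 Readout: CellTiter-Glo luminescence, 30 min RT, multiplexed after the FXR-bla FRET reading. HEK 293T FXR-UAS-bla cells received compound 5 h post-plating and were incubated 16 h at 37 C.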

[16] = qHTS assay to identify small molecule antagonists of the farnesoid-X-receptor (FXR) signaling pathway - cell viability counter screen (AID 743221; active = well fitted cell-killing curve with a large enough effect in the repeat runs, not every such curve was filed as active; also: nearly all actives have a fitted effect of over 50% in size)
Method in brief: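 Here viability was scored by luminescence after CellTiter-Glo addition to wells already read for beta-lactamase. Prior treatment: compound plus CDCA (50 uM final), 16 h, 37 C, HEK 293T FXR-bla cells.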

[17] = target: Bile acid receptor (Homo sapiens) (UniProt Q96RI1); test: qHTS assay to identify small molecule antagonists of the farnesoid-X-receptor (FXR) signaling pathway (AID 743217; active = well fitted inhibition curve with a large enough effect in the signal ratio in the repeat runs, not every such curve was filed as active; the % refers to the signal ratio)
Chain of Bile acid receptor (Homo sapiens) (Q96RI1 whole entry, looked up): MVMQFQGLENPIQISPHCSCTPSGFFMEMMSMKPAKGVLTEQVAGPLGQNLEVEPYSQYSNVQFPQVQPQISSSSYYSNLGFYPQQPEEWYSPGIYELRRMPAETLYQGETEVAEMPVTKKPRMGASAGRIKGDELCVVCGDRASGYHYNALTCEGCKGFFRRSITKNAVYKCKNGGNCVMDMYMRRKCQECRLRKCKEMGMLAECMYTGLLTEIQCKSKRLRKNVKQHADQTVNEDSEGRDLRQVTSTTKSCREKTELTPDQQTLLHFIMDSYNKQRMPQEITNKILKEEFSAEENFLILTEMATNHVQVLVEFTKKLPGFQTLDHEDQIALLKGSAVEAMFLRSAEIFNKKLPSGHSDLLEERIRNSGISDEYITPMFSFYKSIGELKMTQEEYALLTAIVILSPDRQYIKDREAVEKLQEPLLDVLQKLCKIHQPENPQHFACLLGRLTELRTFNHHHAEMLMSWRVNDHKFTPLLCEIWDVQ
Method in brief: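 FRET fluorescence after 2 h room-temperature LiveBLAzer loading gives the readout. Prior step: FXR-bla HEK 293T cells, seeded and incubated 5 h, received test compounds plus 50 uM final CDCA for 16 h at 37 °C.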

[18] = target: Bile acid receptor (Homo sapiens) (UniProt Q96RI1); test: qHTS assay to identify small molecule agonists of the farnesoid-X-receptor (FXR) signaling pathway (AID 743220; active = well fitted activation curve with a large enough effect in the signal ratio in the repeat runs, not every such curve was filed as active; the % refers to the signal ratio)
Method in brief: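 FXR-UAS-bla HEK 293T cells carrying a UAS-driven beta-lactamase reporter were plated for 5 h at 37C/5% CO2, then exposed to DMSO-dissolved Tox21 10K compounds for 16 h at 37C. A LiveBLAzer B/G FRET substrate was loaded for 2 h at room temperature before fluorescence reading.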

[19] = target: Vitamin D3 receptor (Homo sapiens) (UniProt P11473); test: qHTS assay to identify small molecule agonists of the vitamin D receptor (VDR) signaling pathway (AID 743222; calls by dose curve)
Chain of Vitamin D3 receptor (Homo sapiens) (P11473 whole entry, looked up): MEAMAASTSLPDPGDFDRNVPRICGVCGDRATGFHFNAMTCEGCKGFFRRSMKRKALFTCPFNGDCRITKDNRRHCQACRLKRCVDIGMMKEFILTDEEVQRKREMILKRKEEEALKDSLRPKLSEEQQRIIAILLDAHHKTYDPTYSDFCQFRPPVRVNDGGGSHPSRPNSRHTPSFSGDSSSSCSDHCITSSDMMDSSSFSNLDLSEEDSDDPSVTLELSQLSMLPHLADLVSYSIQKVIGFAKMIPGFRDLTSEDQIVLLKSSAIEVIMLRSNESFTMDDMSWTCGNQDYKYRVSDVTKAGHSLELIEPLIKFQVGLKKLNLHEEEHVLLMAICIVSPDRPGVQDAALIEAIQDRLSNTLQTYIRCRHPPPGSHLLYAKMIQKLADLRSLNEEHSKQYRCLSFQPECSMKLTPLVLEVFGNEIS
Method in brief: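 Following 4 h attachment at 37C, VDR-bla cells (2,000 per well) received DMSO-dissolved compounds or controls. After 16 h incubation, LiveBLAzer B/G FRET substrate was added and fluorescence read 2 h later at room temperature.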

[20] = target: Vitamin D3 receptor (Homo sapiens) (UniProt P11473); test: qHTS assay to identify small molecule antagonists of the vitamin D receptor (VDR) signaling pathway (AID 743223; active = well fitted inhibition curve with a large enough effect in the signal ratio in the repeat runs, not every such curve was filed as active; the % refers to the signal ratio)
Method in brief: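 Inhibition of agonist-driven VDR signalling is scored in VDR-bla cells: 3 nM final 1alpha,25-dihydroxyvitamin D3 plus compound, 16 h at 37C, then beta-lactamase detection by FRET substrate fluorescence after 2 h.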

Measured: Potency

Nc1ccc(Cl)cc1
active: [2] 24.3 µM and 30.6 µM and 24.8 µM | [5] 87.1 nM
not listed: [17] | [18] | [19] | [20]
inactive: all other assays above

O=C(O)c1nc(Cl)ccc1Cl
inactive: [1] | [3] | [6] | [7] | [8] | [9] | [10] | [11] | [15] | [16]
22.4 µM (active) and inactive: [2]

COCC(=O)N(c1c(C)cccc1C)C(C)C(=O)OC (stereo unspecified)
inactive: all assays above

CNC
not listed: [13] | [17] | [18]
inactive: all other assays above

Cc1cc(Cl)ccc1N
active: [2] 31.3 µM and 33.6 µM
not listed: [13] | [17] | [18] | [19] | [20]
inactive: all other assays above

CCCCn1cc[n+](C)c1C
active: [7] 60.8 µM and 54.7 µM and 61.6 µM
not listed: [4] | [5] | [12] | [14] | [17] | [18] | [19] | [20]
inactive: all other assays above

Cc1cc(Cl)ccc1OCC(=O)O
not listed: [12] | [13] | [14] | [17] | [18]
inactive: all other assays above
